Experimental data as given in the supplement of paper PMC10121225.
Structures can show the parent of a compound that is named as a salt.

The compounds below were run on hN + hpA co-culture (H1 iNGN2 human neurons + human primary astrocytes) (assay: presynaptic density (SYNAPSIN1 puncta per MAP2 neurite area), Z-score vs DMSO controls; higher = more presynaptic puncta (synapse-promoting)). Details: 3 µM; 72 h.
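Also: immunostained co-cultures imaged by high-content microscopy, Z-score per plate against mean and SD of 0.1% DMSO wells, compounds added on differentiation day 18, analysed day 21.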

Compound	presynaptic density (Z-score)
CCOC(=O)[C@H](CCc1ccccc1)N[C@@H](C)C(=O)N1C(=O)N(C)C[C@H]1C(=O)O [Imidapril HCl]	-0.0695
CC(=O)Nc1nc2c(Oc3cc(-c4ccc(C(F)(F)F)cc4)ncn3)cccc2s1	0.208
O=S(=O)(c1ccccc1)N(CC(F)(F)F)c1ccc(C(O)(C(F)(F)F)C(F)(F)F)cc1	-0.732
CC(C)(C)c1cc(C(C)(C)C)c(NC(=O)c2c[nH]c3ccccc3c2=O)cc1O [Ivacaftor (VX-770)]	0.324
COc1ccc2c(c1)c(CC(=O)N1CCOCC1)c(C)n2C(=O)c1ccc(Cl)cc1	-0.448
C=C1C(=O)O[C@H]2[C@H]1CC/C(C)=C/CC[C@@]1(C)O[C@@H]21 [(-)-Parthenolide]	-0.888
COc1cc(F)c(F)c(Nc2ccc(I)cc2F)c1NS(=O)(=O)C1(CC(O)CO)CC1 (centres undefined) [Refametinib (RDEA119]	0.433
COc1cc(CCc2cc(NC(=O)c3ccc(N4CC(C)NC(C)C4)cc3)n[nH]2)cc(OC)c1 (centres undefined)	-0.132
Cc1c(Cl)cccc1Nc1ccccc1C(=O)O [Tolfenamic acid]	-0.187
Cc1cc(C(N)=O)ccc1-n1c(CCC(=O)O)ccc1-c1ccc(-n2ccnc2)cc1	-0.771
CCNC(=O)c1noc(-c2cc(C(C)C)c(O)cc2O)c1-c1ccc(CN2CCOCC2)cc1	3.55
O=c1ncccn1[C@@H]1O[C@H](CO)[C@@H](O)[C@H]1O [Zebularine]	-0.579
CNCc1ccc(-c2cc(-c3nc(-c4ccc(S(=O)(=O)C(C)C)cc4)cnc3N)on2)cc1	-1.03
COc1cc(Nc2ncc(F)c(Nc3ccc4c(n3)N(COP(=O)(O)O)C(=O)C(C)(C)O4)n2)cc(OC)c1OC [Fostamatinib (R788)]	0.149
O=C(NNc1nc2cc(F)ccc2n2cccc12)c1cnccn1	-1.29
CC(=O)c1cc([N+](=O)[O-])c(Sc2ccc(F)cc2F)s1	0.25
COC(=O)CCSCc1ccc(-c2onc(C)c2NC(=O)OC(C)c2ccccc2Cl)cc1 (centres undefined)	-0.843
Nc1cccc(-c2cc3c(Oc4cccc(O)c4)ncnc3[nH]2)c1	0.148
C[C@@H]1CN(CC(=O)Nc2ccc3c(c2)Cc2cccc(-c4cc(=O)cc(N5CCOCC5)o4)c2S3)C[C@H](C)O1	-1.12
COc1ccc(COc2ccc(Cc3cnc(N)nc3N)cc2OC)cc1	-0.788

Compound	presynaptic density (Z-score)
CC(C)c1c(C(=O)Nc2ccccc2)c(-c2ccccc2)c(-c2ccc(F)cc2)n1CC[C@@H](O)C[C@@H](O)CC(=O)O	-2.01
NC(=O)Nc1sc(-c2ccc(F)cc2)cc1C(N)=O	-1.69
Cc1cc(OCCCS(C)(=O)=O)cc(C)c1-c1cccc(COc2ccc3c(c2)OC[C@H]3CC(=O)O)c1	-0.294
O=C(NCc1ccccc1)c1csc(Nc2ccncn2)n1 [Thiazovivin]	0.74
CN[C@H]1CC[C@@H](c2ccc(Cl)c(Cl)c2)c2ccccc21	1.13
CC1(COc2ccc3c(c2)ncn3-c2ccc3cccc(N4CCC(N)CC4)c3n2)COC1	-0.296
CCn1c(=O)c2c(nc(/C=C/c3ccc(OC)c(OC)c3)n2C)n(CC)c1=O [Istradefylline]	-0.775
CC(C)c1cc(-c2n[nH]c(=O)n2-c2ccc3c(ccn3C)c2)c(O)cc1O [Ganetespib (STA-9090)]	2.03
O=C(O)CCc1ccc(NCc2cccc(Oc3ccccc3)c2)cc1 [4-[[(3-Phenoxyphenyl)methyl]amino]benzenepropanoic acid]	-0.812
Cc1c(NC(=O)c2ccc(C(C)(C)C)cc2)cccc1-c1cn(C)c(=O)c(Nc2ccc(C(=O)N3CCOCC3)cc2)n1	0.702
O=C(O)/C=C/c1ccc(Cn2ccnc2)cc1 [Ozagrel HCl]	-0.679
COc1nc(C)cnc1NS(=O)(=O)c1cccnc1-c1ccc(-c2nnco2)cc1 [Zibotentan (ZD4054)]	-1.1
C=CC(=O)Nc1cccc(Oc2nc(Nc3ccc(N4CCN(C)CC4)cc3OC)ncc2Cl)c1	-0.275
C=CCc1cccc(C=NNC(=O)CN2CCN(Cc3ccccc3)CC2)c1O	-1.87
CC(C=CC(=O)NO)=CC(C)C(=O)c1ccc(N(C)C)cc1 (centres undefined) [Trichostatin A (TSA)]	11.2
COc1ccc2c(c1)c(C1=C(c3c[nH]c4ccccc34)C(=O)NC1=O)cn2CCCN(C)C	-0.96
COc1cc2ncnc(Nc3ccc(Cl)cc3F)c2cc1OC	-0.982
Nc1nc(CC(=O)Nc2ccc(CCNC[C@H](O)c3ccccc3)cc2)cs1 [Mirabegron]	-0.111
CN1CCN(c2nc(C3=C(c4c[nH]c5ccccc45)C(=O)NC3=O)c3ccccc3n2)CC1 [AEB071 (Sotrastaurin)]	-0.719
